Compound activity from PubChem BioAssay.
Only some compounds are listed: those with a hit (about 2% of all), similar ones and a draw of the others.
Rango complex inh: inhibitors of Rango-importin beta complex formation. Q14974. Rango CFP/YFP FRET sensor + importin beta, 45 min. Potency, µM (titrated, usually from 92.2 µM), inactives show at the highest dose inhibition of complex formation. 340,000 tested, 0.031% active. AID 540263; calls by dose curve;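 further: 0% = DMSO wells and 100% = buffer wells lacking importin beta; nearly all actives have a fitted effect of over 15% in size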
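Inhibition scored from the CFP 486 nm/YFP 530 nm FRET ratio 45 min after adding 0.125 microM importin beta to 50 nM Rango biosensor preincubated 5 min with compound (room temperature, PBS with DTT, Tween-20, BSA). No-importin wells as positive control.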
S-ASM inh: inhibitors of human secretory acid sphingomyelinase; P17405; placental ASM, HMU-PC fluorogenic substrate, 60 min; Potency, µM (doses to about 57.5 µM), inactives show at the highest dose activity change, negative = inhibition, most hits filed as inhibitors; 340,000 tested, 0.006% active; AID 504937
Target sequence (P17405 47-631 limits assumed): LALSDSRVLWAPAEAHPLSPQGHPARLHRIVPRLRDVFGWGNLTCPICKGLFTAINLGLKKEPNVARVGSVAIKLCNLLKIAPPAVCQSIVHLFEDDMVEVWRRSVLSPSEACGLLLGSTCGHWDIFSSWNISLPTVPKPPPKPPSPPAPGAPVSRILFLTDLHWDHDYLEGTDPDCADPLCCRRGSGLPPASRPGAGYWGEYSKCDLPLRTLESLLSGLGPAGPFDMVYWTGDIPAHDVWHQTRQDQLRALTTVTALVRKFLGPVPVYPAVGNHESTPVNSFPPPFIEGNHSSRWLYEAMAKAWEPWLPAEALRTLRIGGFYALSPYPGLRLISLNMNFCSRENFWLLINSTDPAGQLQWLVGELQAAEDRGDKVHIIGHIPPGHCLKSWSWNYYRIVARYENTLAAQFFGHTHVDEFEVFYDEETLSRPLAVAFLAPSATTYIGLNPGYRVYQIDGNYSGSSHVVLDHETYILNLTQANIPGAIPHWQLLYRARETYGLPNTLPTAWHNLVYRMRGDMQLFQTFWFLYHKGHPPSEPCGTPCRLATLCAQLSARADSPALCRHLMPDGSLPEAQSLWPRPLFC
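Fluorogenic HMU-PC substrate (9 uM final) is turned over by placental ASM in 60 min at 37 C after a 10 min compound preincubation. Reaction ended by alkaline stop (pH 10), with fluorescence read at 386/447 nm.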
Rango dissoc inh: inhibitors of RanGTP-induced Rango-importin beta complex dissociation; O95149+P62826; Biochemical FRET Rango-importin beta, RanGTP-induced dissociation; AID 540253; 340,000 tested, 0.071% active; Potency, µM (top dose mostly 46.1 µM), inactives show at the highest dose activity change, negative = inhibition; calls by dose curve; further: % of control where 0% means no effect; nearly all actives have a fitted effect of over 45% in size
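Recombinant Rango FRET biosensor (EYFP–snurportin 1 IBB–cerulean CFP10) at 0.1 uM premixed with 0.25 uM importin beta in PBS, 1 mM DTT, 0.02% Tween-20, 0.1% BSA. Compound added 5 min; RanGTP-RCC1 (0.6 uM Ran, 2 mM GTP, 0.2 uM RCC1) then triggers release, read at 45 min.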
Abeta yeast res: A-beta toxicity reversal in yeast; yeast expressing A-beta42, growth rescue, OD600, 48 h; response scale: 0% DMSO, 100% iron-clioquinol control; Potency, µM (highest dose often 46.1 µM), usual class: activators; 410,000 tested, 0.063% active; further: nearly all actives have a fitted effect of over 55% in size
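Growth rescue measured by 600 nm absorbance after 48 h yeast culture at 30 C with compound. Values normalized between DMSO and an equimolar ferric chloride plus clioquinol control.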
aSyn rescue: inhibitors of alpha-synuclein toxicity in yeast; Potency, µM (series often up to 46.1 µM), without a hit: top-dose growth rescue (activation), hits mostly activators; 370,000 tested, 0.14% active; Yeast expressing alpha-synuclein, growth rescue, BacTiter-Glo, 24 h; AID 652106; further: % of control where 0% means no effect; nearly all actives have a fitted effect of over 65% in size
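Screening used galactose-induced yeast with toxic alpha-synuclein levels, exposed to compound for 24 hr at 30 deg C. Cell growth, read with BacTiter-Glo luminescence, gave the measured signal.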
TDP-43 yeast inh: TDP-43 toxicity inhibition in yeast | TDP-43 expressing yeast growth rescue, BacTiter-Glo, 24 h | Potency, µM (series often up to 46.1 µM), inactives show top-dose growth rescue (activation), hits mostly activators | 410,000 tested, 1.8% active | AID 652104; further: % of control where 0% means no effect; nearly all actives have a fitted effect of over 50% in size
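Yeast cells expressing TDP-43 under galactose induction are exposed to compounds for 24 hr at 30 deg C. BacTiter-Glo luminescence measures growth, so protective compounds score as activators.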
* hit, by the source's call; i = inactive; ? = inconclusive; · = no result shown. Unless noted, the call rests on the fitted dose curve; in most records, active means well fitted curve in the direction sought with a large enough effect; inconclusive means small, poorly fitted or top-dose-only effect, or another doubt; inactive means no such curve, though single readings can be large; an effect the other way counts as inactive or inconclusive. Potency means the concentration at half of the fitted maximal effect.

SMILES	Rango complex inh	S-ASM inh	Rango dissoc inh	Abeta yeast res	aSyn rescue	TDP-43 yeast inh
S=c1[nH]nc(-c2cc3c(s2)-c2ccccc2CC3)o1	?	i	?	i	-7.2%	14.1µM*
COc1ccc(Br)cc1S(=O)(=O)NCCc1cccs1	7.6%	-1.7%	-6.4%	i	?	20µM*
CC(C)c1ccc(C2CC(c3ccc(Br)cc3)=NN2C(N)=S)cc1 (stereo not given)	4.5%	·	3.2%	10µM*	-13.2%	-6.4%
O=C(Nc1ccc(F)c(Cl)c1)C1Cc2c(-c3ccc(Cl)cc3)ccnc2O1 (stereo not given)	·	·	·	i	?	35.5µM*
Cc1nc([N+](=O)[O-])c(Br)n1CC(=O)c1ccc(Cl)cc1	2.9%	-0.8%	13.2%	i	0.5%	12.6µM*
Cc1ccc(C(=O)OCC(=O)NC2CCCC(C)C2C)s1 (stereo not given)	·	·	·	i	27.9%	?
O=C(CSC1=Nc2ccccc2N=C(c2ccc(F)cc2)C1)NCc1ccccc1	·	·	·	i	·	27.5%
CCCC(=O)NC(c1ccc(Cl)cc1Cl)c1ccc2cccnc2c1O (stereo not given)	?	-2.5%	-12.1%	?	?	·
COc1cc(C2CC(=O)Nc3c2c(=O)[nH]c2ncnn32)ccc1O (stereo not given)	·	·	·	i	·	7.2%
CCOC(=O)c1cc(-c2ccccc2)n(CC(=O)Nc2ccc(OC)cc2OC)c1C	·	·	·	i	·	-14.4%
Cc1c(C(=O)Nc2ccc(F)c(F)c2)oc2ccc(S(=O)(=O)N(C)C3CCCCC3)cc12	·	·	·	i	·	21.4%
CCOC(=O)c1c(NC(=O)c2ccc(-n3cnnn3)cc2)sc2c1CCCC2	-7.4%	0.3%	20.6µM*	i	-0.1%	0.2%
COc1ccc(C)cc1NC(=O)COCc1cc(-c2ccc(F)cc2)on1	·	·	·	i	·	35.5µM*
Cc1c2cnn(CC(=O)N3CCCCC3)c(=O)c2c(C)n1Cc1ccc(F)cc1	·	·	·	i	·	13.7%
CCOc1ccc(Nc2oc(-c3ccc(COc4ccc(OC)cc4)o3)nc2C#N)cc1	·	·	·	i	·	9.2%
CC1(OC(=O)C2CCCC2)C(=O)C=C2C=C(c3ccsc3)N(C3CCCCC3)C=C2C1=O (stereo not given)	?	10.2%	?	i	-16.1%	10µM*
COc1ccc(-c2ccc(CCC(=O)O)o2)cc1	?	-0.6%	-6.3%	i	?	10µM*
CCCCN(C)C(=O)c1sc(=O)n(Cc2cc(Cl)ccc2OC)c1C	·	·	·	i	10.3%	?
O=C(CCc1ccccc1)NNc1cc(N2CCCCC2)nc(N2CCCCC2)n1	?	-2.8%	-19.6%	i	-1.5%	3.16µM*
O=c1[nH]c2c(-c3nc(-c4ccc(Cl)cc4)cs3)c(O)cn2c2ccccc12	·	·	·	·	-0.6%	·
CC(C)(C)c1ccc(OCCC(=O)OCC(=O)NC2CCCCC2)cc1	1.2%	-10.3%	-0.8%	i	7.3%	35.5µM*
CC1(C)Cc2cccc(C(=O)Nc3ccncc3)c2O1	5.3%	-1.6%	2.5%	i	-0.9%	12.7%
O=C(NC(=S)Nc1ccc(N2CCCCC2)c(Cl)c1)c1cccs1	-2.6%	-7.4%	12.1%	i	-17.6%	35.5µM*
Cc1ccc2nc(-c3ccc(C)c(NC(=O)COc4ccc(Br)cc4)c3)oc2c1	·	·	·	·	-0.4%	·
O=C1c2ccccc2C(=O)N1CCc1c(-c2ccccc2)[nH]c2ccccc12	1.5%	-9.3%	13.3%	i	10.3%	11.2µM*
CC(=O)c1ccc(C(=O)N(Cc2cccnc2)c2nc3c(C)c(C)ccc3s2)cc1	·	·	·	i	·	22.4µM*
